# Assay outcomes deposited in PubChem by National Center for Advancing Translational Sciences (NCATS).
# HP1b chromo inh: blocks HP1-beta chromodomain binding to methylated histone tails. P83916. AlphaScreen HP1-beta / biotin-H3K9me3 peptide binding. Potency, µM (highest dose often 114 µM), for inactives: at the highest dose activity change, negative = inhibition, usual class: inhibitors. 390,000 compounds, 0.56% hits. AID 540317; note: potency is the fitted concentration of half-maximal effect; nearly all actives have a fitted effect of over 70% in size
#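 HP1-beta protein (50 nM final) preincubated 30 min at room temperature with biotinylated H3(1-18)K9me3 peptide (50 nM) in PBS pH 7.4, 0.01% Tween-20, then compound added for 30 min. AlphaScreen streptavidin donor/nickel chelate acceptor beads (10 ug/mL final), 30 min dark, luminescence read.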
# G9a inh: inhibitors of human histone lysine methyltransferase G9a. Q96KQ7. G9a H3K9 monomethylation, AlphaScreen, 2 h. Potency, µM (highest dose often 102 µM), inactives show at the highest dose activity, negative = inhibition, actives largely listed as inhibitors. 350,000 compounds, 8.8% hits; note: potency is the fitted concentration of half-maximal effect; % is set by controls: 0 for no effect and ±100 for the full control effect; nearly all actives have a fitted effect of over 75% in size
#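 Methyltransferase reactions run at room temperature for 2 h (20 nM enzyme, 500 nM biotin-H3K9 peptide, 20 uM SAM) after a 15 min compound preincubation; product detected by AlphaScreen beads and anti-H3K9me1 antibody.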
# JMJD2A Tudor: blocks the human JMJD2A Tudor domain; O75164; AlphaScreen JMJD2A-Tudor / H3K4me3 peptide binding; Potency, µM (highest dose often 114 µM), for the others: top-dose activity change, negative = inhibition, most hits filed as inhibitors; 390,000 compounds, 4.4% hits; note: potency is the fitted concentration of half-maximal effect; % is set by controls: 0 for no effect and ±100 for the full control effect; nearly all actives have a fitted effect of over 50% in size
# Target sequence (O75164 whole entry, looked up, the tested form may be a part): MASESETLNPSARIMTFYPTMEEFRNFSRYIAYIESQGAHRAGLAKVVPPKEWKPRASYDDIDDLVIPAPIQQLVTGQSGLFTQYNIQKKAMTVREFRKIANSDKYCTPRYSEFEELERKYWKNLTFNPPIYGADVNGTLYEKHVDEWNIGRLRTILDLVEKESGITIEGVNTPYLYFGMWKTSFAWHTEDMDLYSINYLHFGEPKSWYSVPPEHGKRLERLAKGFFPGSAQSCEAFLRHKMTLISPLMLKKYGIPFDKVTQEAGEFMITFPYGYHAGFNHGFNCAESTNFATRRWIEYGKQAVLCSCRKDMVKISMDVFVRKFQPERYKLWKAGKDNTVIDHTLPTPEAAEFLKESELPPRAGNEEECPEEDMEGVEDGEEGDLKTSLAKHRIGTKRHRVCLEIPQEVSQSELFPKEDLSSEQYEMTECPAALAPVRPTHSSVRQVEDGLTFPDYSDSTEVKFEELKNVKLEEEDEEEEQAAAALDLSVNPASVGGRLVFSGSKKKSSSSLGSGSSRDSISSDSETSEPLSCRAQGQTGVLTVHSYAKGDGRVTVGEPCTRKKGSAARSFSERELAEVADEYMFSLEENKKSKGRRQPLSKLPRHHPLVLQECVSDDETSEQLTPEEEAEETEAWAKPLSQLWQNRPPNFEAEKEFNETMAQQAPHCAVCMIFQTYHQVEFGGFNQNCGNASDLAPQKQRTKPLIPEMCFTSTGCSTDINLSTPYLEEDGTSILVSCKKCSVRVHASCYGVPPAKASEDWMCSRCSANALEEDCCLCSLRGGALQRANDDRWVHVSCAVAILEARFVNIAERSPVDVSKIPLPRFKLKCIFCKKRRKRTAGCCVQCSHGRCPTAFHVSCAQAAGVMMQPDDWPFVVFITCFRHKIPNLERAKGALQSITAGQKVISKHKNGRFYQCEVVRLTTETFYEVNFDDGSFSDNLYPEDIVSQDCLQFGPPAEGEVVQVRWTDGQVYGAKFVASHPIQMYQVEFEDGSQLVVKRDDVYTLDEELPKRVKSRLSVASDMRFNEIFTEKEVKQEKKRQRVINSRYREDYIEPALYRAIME
# CtBP-E1A blk: CtBP/E1A binding inhibition | AlphaScreen GST-E1A/His-CtBP binding, 1536-well; stronger effect = lower value | activity change, % (no concentration beside the values) | 340,000 compounds, 0.49% hits; in the data active = activity change below about -65%; inconclusive = mostly about -30% to -63%; note: % is set by controls: 0 for no effect and ±100 for the full control effect
#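 AlphaScreen with 125 nM GST-E1A and 125 nM His-CtBP (5X stocks) in Tris pH 8.0, 300 mM NaCl, BSA, Tween 20, TCEP. Compounds preincubated 2 h at 37 deg C, then glutathione donor/nickel acceptor beads added for 1 h at 37 deg C in dark.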
# BAZ2B inh: BAZ2B (human) inhibition. Q9UIF8. AlphaScreen BAZ2B-H3K14Ac peptide displacement. Potency, µM (series often up to 114 µM), inactives show at the top dose activity change, negative = inhibition, actives largely listed as inhibitors. 360,000 compounds, 4.4% hits. AID 504333; note: potency is the fitted concentration of half-maximal effect; % is set by controls: 0 for no effect and ±100 for the full control effect; nearly all actives have a fitted effect of over 60% in size
#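 Complex of BAZ2B and biotin-H3K14Ac (50 nM apiece) forms over 30 min at RT, then faces library compounds up to 110 uM for another 30 min; AlphaScreen beads added, 20 min dark incubation, luminescence read.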
# Six1-Eya2 inh: inhibitors of human Six1/Eya2 interaction | Q15475+O00167 | AlphaScreen GST-Six1/His-Eya2 binding, biochemical; stronger effect = lower value | activity change, % (concentration not given with the values) | 360,000 compounds, 0.56% hits; in the data active = activity change below about -65%; inconclusive = mostly about -30% to -63%; note: % is set by controls: 0 for no effect and ±100 for the full control effect
#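 GST-Six1 + His-Eya2 (5X stock: 250/500 nM); Tris pH 8.0, 300 mM NaCl, 0.05% BSA, 0.02% Tween 20; GSH donor/Ni acceptor beads; 1 h 37 °C dark; AlphaScreen readout.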
# * = called active by the depositor; ? = inconclusive; / = no result shown; [ ] = remark or other dose. In the library only some 10% were active in any assay of this set; here they are far more common. Unless noted, calls come from the whole dose curve; as a rule, active = well fitted inhibition curve with a large enough effect; inconclusive = small, poorly fitted or top-dose-only effect; inactive = no such curve, though single readings can be large or run the other way.
SMILES,HP1b chromo inh,G9a inh,JMJD2A Tudor,CtBP-E1A blk,BAZ2B inh,Six1-Eya2 inh
Cc1nn(-c2ccccc2)c(N)c1Sc1cccc([N+](=O)[O-])c1,-21%,?,56µM*,/,?,-15
c1cc(-c2cc3nc(NC4CCCCC4)ccn3n2)ccc1OCCN1CCOCC1,/,/,/,-16,/,-22
Cc1cc(O)c(C(c2ccccc2Cl)N2CCN(c3ccccc3)CC2)c(=O)n1Cc1ccco1 (centres undefined),22%[57 µM],?,?,/,-26%,/
CCOC(=O)c1c(NC(=O)c2ccc(S(=O)(=O)N3CCC(C)CC3)cc2)sc2c1CCN(C)C2,28%,-24%[59 µM],-34%,/,-2%,/
CCCC(=O)NC(c1ccc(OC)c(OC)c1)c1c(O)ccc2ccccc12 (centres undefined),7%,?,?,-5,-4%,-1
Clc1cccc(-c2ccc(C3Nc4cccc5cccc(c45)N3)o2)c1,?,/,40µM*,/,/,/
O=C(O)C1=C(C(=O)O)C2C=CC1C2,-11%[57 µM],/,89µM*,4,/,-5
Cn1c(CN2CCOCC2)nnc1SCC(=O)Nc1ccc([N+](=O)[O-])cc1O,7%,/,-3%,-7,-18%,6
NC(=O)C1CCN(C(=O)CN2CCN(c3cccc(C(F)(F)F)c3)CC2)CC1,-4%,-25%,89µM*,3,2%,0
COc1ccc2c(C)cc(=O)[nH]c2c1,48%,17%[59 µM],-8%,0,4%,13
COc1ccc(NC(=O)CSc2nncn3c2cc2oc(C)cc23)cc1OC,28%,-4%[59 µM],-15%,/,2%,/
CCOc1cc(/C=C2/C(=N)N3N=C(CC)SC3=NC2=O)ccc1OC(=O)c1ccco1,-3%,/,-33%,2,-17%,-15
CSCCC(c1nc2ccccc2[nH]1)n1c(=O)c(-c2ccco2)nc2ccccc21 (centres undefined),/,/,/,-13,/,-3
Cc1nn(-c2ccccc2)c(Cl)c1/C=N/NC(N)=O,9%,-5%,-9%,-4,-20%,-5
CC1=NN(C(=O)CSCc2ccccc2)C(O)(c2ccc(Cl)cc2)C1 (centres undefined),34%,16%,-9%,/,-3%,-4
COc1ccc(C(=O)CSc2ccc(-c3ccc(C)cc3)nn2)cc1,41%,?,-1%,5,-3%,-4
CN(CCc1cn[nH]c1)Cc1nc(Cc2ccccc2)no1,21%,/,-11%,4,1%,2
Cc1cc(NC(=O)Nc2nnc(N(C)C3CCCCC3)s2)ccc1Br,12%,5%[59 µM],-14%,/,50µM*,/
O=C1CN=C(Nc2ccccc2)N1Cc1cccs1,42%,79µM*,-10%,2,3%[57.1 µM],3
Cn1nc(-c2ccc(N3CCCCC3)c(NC(=O)c3ccco3)c2)c2ccccc2c1=O,-12%,40µM*,-27%,11,?,0
COC[C@H]1CCCN1[C@H]1CS(=O)(=O)N[C@@H]1COCc1ccccc1,/,/,/,3,/,13
OCCn1c(-c2ccc3c(c2)OCO3)csc1=Nc1ccccc1,?,-47%[12.7 µM],40µM*,-24,40µM*,?
Cc1ccc(NC(=O)COC(=O)C2(C)CC2(Cl)Cl)cc1S(=O)(=O)N1CCOCC1 (centres undefined),24%,-31%,-12%,3,2%,-5
Oc1ccccc1CNCCCN1CCOCC1,6%,8.9µM*,4.5µM*,9,?,-4
CN(C)c1ccc(/C=N/NC(=O)c2ccccc2O)o1,9%,28µM*,-21%,-12,3%,-19
Cc1ccc(-n2c(-c3ccncc3)n[nH]c2=S)c(C)c1,32%,/,18µM*,2,-14%,4
